Screening results as filed in PubChem.
Sampled rows, rich in hits. Any-hit rate of the full collection: about 3.4%.
FLuc inh: qHTS Assay for Inhibitors of Firefly Luciferase. Luciferin 4-monooxygenase (Photinus pyralis), P08659. purified firefly luciferase, luminescence, 8 min. Potency, µM (titrated, usually from 57.1 µM), without a hit: at the top dose activity change, negative = inhibition, actives largely listed as inhibitors. 2.2% of 72,000 active. AID 411, 2009; further: on the % scale 0 is the no-effect control and ±100 the full control effect; nearly all actives have a fitted effect of over 40% in size
Target sequence (P08659 whole entry, looked up): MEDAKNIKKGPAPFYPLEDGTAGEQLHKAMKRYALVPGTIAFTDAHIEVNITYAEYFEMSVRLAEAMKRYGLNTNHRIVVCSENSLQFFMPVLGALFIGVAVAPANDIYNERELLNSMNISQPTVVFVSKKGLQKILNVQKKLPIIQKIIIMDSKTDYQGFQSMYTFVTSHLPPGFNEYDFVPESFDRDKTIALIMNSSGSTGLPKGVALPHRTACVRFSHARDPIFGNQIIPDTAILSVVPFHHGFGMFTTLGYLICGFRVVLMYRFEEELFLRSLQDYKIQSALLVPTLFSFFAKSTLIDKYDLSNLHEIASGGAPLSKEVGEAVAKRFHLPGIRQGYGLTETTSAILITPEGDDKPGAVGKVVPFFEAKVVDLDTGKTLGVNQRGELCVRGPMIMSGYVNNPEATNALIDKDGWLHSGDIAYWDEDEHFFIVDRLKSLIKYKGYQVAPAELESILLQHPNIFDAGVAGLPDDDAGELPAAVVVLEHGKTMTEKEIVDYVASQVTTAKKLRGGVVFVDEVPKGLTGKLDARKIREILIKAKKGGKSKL
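Titration-based qHTS; buffer 50 mM imidazole pH 7.2, 50 mM KCl, 7 mM MgCl2, 10 uM ATP, 0.01% Tween 20, 0.05% BSA; luciferase/luciferin detector mix added after compound; 8 min, ambient; luminescence.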
Imprint erasure: qHTS Assay for Compounds that Induce Erasure of Genomic Imprints; mouse ES Peg3-LacZ reporter, beta-gal luminescence, 40 h; Potency, µM (series often up to 60.7 µM), without a hit: at the top dose activity change, positive = activation, most hits filed as activators; 0.02% of 110,000 active; AID 1948, 2009
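Imprint erasure is scored as LacZ activity from the silenced maternal Peg3 allele in feeder-free female ES cells cultured 40 h with LIF. Luminescence is normalized to in-plate negative controls and fitted to the Hill equation.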
Tau filament bind: qHTS Assay for Tau Filament Binding; Microtubule-associated protein tau (Homo sapiens), P10636; recombinant tau filaments, thioflavin S fluorescence, 15 h; filaments grown with octadecylsulfate alongside compound; Potency, µM (top dose mostly 57.1 µM), for the others: at the highest dose activity change, negative = inhibition; 2% of 71,000 active; AID 596, 2007;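 further: on the % scale 0 is the no-effect control and ±100 the full control effect; actives lower thioflavin S fluorescence by blocking filaments or displacing dye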
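His-tagged recombinant human tau (exons 2, 3 and 10 included), 1 uM, was induced to fibrillize by 30 uM sodium octadecylsulfate with compound present. After 15 h at 37 C, thioflavine S fluorescence (ex 450, em 510 nm) was read.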
p53ts 32C tox: qHTS Screen for Compounds that Selectively Target Cancer Cells with p53 Mutations: Cytotoxicity of p53ts Cells at the Permissive Temperature | H1299-p53A138V at 32C, ATP luminescence viability, 24 h | Potency, µM (titrated, usually from 46.1 µM), for the others: at the highest dose activity change, negative = cytotoxicity, hits mostly cytotoxic | 0.93% of 130,000 active;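 further: 0% = DMSO and -100% = full killing by reference compound; nearly all actives have a fitted effect of over 55% in size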
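H1299-p53 A138V cells (temperature-sensitive p53) exposed 24 h to up to 46 uM compound at 32C, where p53 is wild-type in conformation. Viability read as ATP luminescence and normalised to DMSO and 100 uM tamoxifen. AC50 fitted with the Hill equation.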
p53ts 39C tox: qHTS Screen for Compounds that Selectively Target Cancer Cells with p53 Mutations: Cytotoxicity of p53ts Cells at the Nonpermissive Temperature; H1299-p53A138V viability at 39C, ATP luminescence, 24 h; Potency, µM (top dose mostly 46.1 µM), inactives show at the highest dose activity change, negative = cell killing, actives largely listed as cytotoxic; 1.5% of 130,000 active; AID 902, 2007; further: on the % scale 0 is the no-effect control and ±100 the full control effect; nearly all actives have a fitted effect of over 55% in size
The depositor's hits bear a star; i = inactive; ? = inconclusive; / = no result given; [ ] = another dose, or the depositor's remark. The call rests on the fitted dose curve; in most records, active means well fitted curve in the direction sought with a large enough effect; inconclusive means small, poorly fitted or top-dose-only effect, or another doubt; inactive means no such curve, though single readings can be large; an effect the other way counts as inactive or inconclusive. Potency means the concentration at half of the fitted maximal effect.

SMILES	FLuc inh	Imprint erasure	Tau filament bind	p53ts 32C tox	p53ts 39C tox
Cc1cc(Nc2ccccc2C)nc(-n2nc(C)cc2C)n1	/	-15%[10.9 µM]	/	5%	-21%
CC(C)=CC(=O)Nc1ccc(Br)cc1	20µM*	-59%	-4%	-24%	-15%
Cc1ccc(NC(=O)CN2C(=O)C(C)(C)c3ccccc32)cc1	/	-11%[10.9 µM]	/	-8%	?
O=C(CSCc1cnn(-c2ccccc2)c1-n1cccc1)NCc1ccccc1F	/	-12%[10.9 µM]	/	-1%	-6%
CCN(CC)c1nc(C#N)cc(-c2ccc(OC)cc2)n1	0%	-19%	13µM*	-2%	5%
Cc1ccc2c(CC(=O)Nc3ccc(N4CCN(C)CC4)cc3C)coc2c1	6.3µM*	-14%	4%	?	?
COc1cccc(C(=O)Nc2ccc(NC(=O)c3ccc(C(C)(C)C)cc3)cc2)c1	/	-12%[10.9 µM]	/	-2%	?
O=C(Nc1ccc2c(c1)OCO2)OCc1ccccc1	13µM*	-52%	-5%	?	?
O=c1c(-c2ccc(F)cc2)nc2cncnc2n1Cc1ccc(F)cc1	2%[11.4 µM]	-15%	13µM*	-11%	-17%
Cc1ccc(C)c(N2CCN(C(=O)c3cc4c(=O)n(Cc5ccco5)ccc4nc3C)CC2)c1	/	-10%[10.9 µM]	/	-5%	-11%
OC[C@H]1O[C@@H](n2cnc3c(NCc4ccco4)ncnc32)[C@H](O)[C@@H]1O	/	-7%	/	16µM*	?
COc1c2ccccc2nc2occc12	/	5%	/	11%	4%
Cc1nc(Nc2ccccc2)[nH]c(=O)c1CCC(C)C	-2%	-9%	-4%	30%	15%
Cc1cccc(CNc2cc(-c3ccc(N(C)C)cc3)ncn2)c1	-12%[2.29 µM]	-15%	3%	-6%	-20%
COc1ccc(-c2nc3c(C#N)c[nH]n3c2NC2CCCCC2)c(OC)c1	/	-19%[10.9 µM]	/	-5%	-19%
COCCN1CCn2c(nc3cc(NC(=O)NC4CCCCC4)ccc32)C1	-18%	-15%	25µM*	-26%	-17%
Cc1ccc(C(=O)Nc2cccc(C(=O)O)c2)cc1S(=O)(=O)N1CCCC1	/	-78%[10.9 µM]	/	13µM*	6.3µM*
COc1ccc(N2CCN(C(=O)Cn3cnc4sc(C)c(S(=O)(=O)N5CCC(C)CC5)c4c3=O)CC2)cc1	/	-7%[10.9 µM]	/	9%	9%
Cn1cc(-c2nc3ccccc3[nH]2)c2ccccc21	13µM*	-35%	112%	-23%	-25%
CCCn1c(=N)c(C(=O)NCc2ccc3c(c2)OCO3)cc2c(=O)n3cccc(C)c3nc21	4%	0%	1.6µM*	-4%	11%
O=C(CC(Nc1ccc(Cl)cc1)C(=O)O)c1ccccc1 (configuration not stated)	/	/	/	25µM*	?
COc1ccc(-c2nc(-c3ccc(NC(=O)c4ccc(Br)o4)cc3)no2)cc1OC	-7%	-50%	i	?	13µM*
O=C(COC(=O)c1ccco1)Nc1ccc2c(c1)OCCO2	10µM*	-2%	-2%	3%	-2%
CN(C)C(=O)COc1ccc2ccc(=O)oc2c1	-1%	-1%	0%	0%	?
CCOc1ccc(/C=C(\C#N)c2nc(-c3cc4ccccc4oc3=O)cs2)c(OCC)c1	/	28%[10.9 µM]	/	5%	7%
SMILES	FLuc inh	Imprint erasure	Tau filament bind	p53ts 32C tox	p53ts 39C tox
N#CC(C(=O)NCc1ccco1)c1nc2ccccc2nc1N1CCOCC1 (configuration not stated)	1%	-16%	4µM*	9%	-5%
CC(NC(=O)COC(=O)CCNC(=O)c1ccco1)C12CC3CC(CC(C3)C1)C2 (configuration not stated)	3%	-9%	-5%	-6%	-8%
CCOc1ccc2nc(C)cc(C(=O)O)c2c1	2%	-8%	8%	-14%	-9%
CCOC(=O)CSc1nc2ccc(NC(=O)c3ccc(C)cc3)cc2s1	/	14%[10.9 µM]	/	13µM*	10µM*
CCN1C(=O)/C(=C2/Sc3ccc(OC)cc3N2C)SC1=Nc1cccc(O)c1	5%	-16%	3.2µM*	?	-20%
Cc1ccc(CNc2ncnc3onc(C)c23)cc1	/	-11%[10.9 µM]	/	-3%	-12%
COc1ccc(Cc2ccc3[nH]c(=O)cc(C)c3c2)cc1S(=O)(=O)O	4%[11.4 µM]	-1%[10.9 µM]	2%[11.4 µM]	0%[9.22 µM]	-4%[9.22 µM]
COC(=O)c1ccc2c(c1)SC1=C(CCCC1=O)N2	-17%	-7%	16µM*	-16%	-12%
Cc1nn(CC(=O)NCc2ccc(F)cc2)c2ccccc12	/	-9%[10.9 µM]	/	5%	-15%
CCOc1ccc(Nc2nc(-c3cccc(Cl)c3)c3c(n2)-c2ccccc2OC3)cc1	/	-33%[10.9 µM]	/	?	10µM*
Cn1c(=O)c2c(nc(CN3CCN(c4ccccc4)CC3)n2Cc2ccccc2Cl)n(C)c1=O	3%	-4%	8%	5%	3%
CCOC(=O)c1sc(NC(=O)COC(=O)CNC(=O)C2CCCCC2)c(C(=O)OCC)c1C	/	/	/	?	3.2µM*
COc1ccc(C(=O)N2CCCCC2CCN2CCCCC2)cc1 (configuration not stated)	/	?	/	1%	-6%
COc1ccc(-c2nc(-c3ccc(Br)cc3)no2)c(OC)c1	2.5µM*	-18%	350%	?	-20%
C#C[C@@]1(O)CC[C@@H]2[C@@H]3CCC4=CC(=O)CC[C@@H]4[C@H]3CC[C@]21C	2%[25.5 µM]	-19%[16.8 µM]	3%[25.6 µM]	/	/
O=C(Nc1cccc(-c2nc3ccccc3[nH]2)c1)c1ccco1	25µM*	-30%	5%	11%	-6%
CCC(=O)Nc1cccc(-c2cn3ccsc3n2)c1	?	-8%	0%	-15%	-16%
